# Sampled rows, rich in hits. Any-hit rate of the full collection: about 10%.
# Pf growth 96h = P. falciparum growth inhibition at 96 hours; P. falciparum luciferase reporter growth, 96 h; Potency, µM (titrated, usually from 28.7 µM), actives largely listed as inhibitors; 320,000 compounds, 6.9% hits; AID 504834
#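 Two parasite generations (96 h, 37 C, 5% CO2) of compound exposure in infected erythrocytes (0.05% parasitemia, 2% hematocrit). Luciferase-reporter P. falciparum; decreased luminescence indicates inhibited growth, aimed at apicoplast-acting delayed death.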
# SARS PLP yeast = blocks SARS-CoV papain-like protease in a yeast assay; S. cerevisiae expressing SARS-CoV PLpro, growth rescue; Potency, µM (doses to about 32.9 µM), hits mostly activators; 330,000 compounds, 0.19% hits; AID 485353; calls by dose curve; further: nearly all actives have a fitted effect of over 55% in size
# Pf growth 48h = P. falciparum growth inhibition at 48 hours (one generation); Potency, µM (titrated, usually from 28.7 µM), actives largely listed as inhibitors; P. falciparum luciferase growth in erythrocytes, 48 h; 310,000 compounds, 5.9% hits
#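 First compound was added to culture medium, then infected red cells at 0.1% parasitemia and 2% hematocrit (final). After incubation at 37 C under 5% CO2, luciferase detection reagent was dispensed and light output recorded.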
# NS1 inh = inhibitors of influenza NS1 protein function; Potency, µM (series often up to 46.1 µM); 270,000 compounds, 0.4% hits; calls by dose curve; further: actives are rising curves; nearly all actives have a fitted effect of over 50% in size
#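 Compounds were scored for reversing the slow growth caused by influenza A NS1 in S. cerevisiae, measured by optical density at 600 nm. Assay medium contained 2% galactose at pH 6.0; NS1-free yeast of the same strain were the positive control.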
# Numbers stand for hits; - = inactive; ? = inconclusive; . = no result given; [ ] = dose if it differs, or a comment. Unless noted, the call rests on the fitted dose curve; in most records, active means well fitted inhibition curve with a large enough effect; inconclusive means small, poorly fitted or top-dose-only effect, or another doubt; inactive means no such curve, though single readings can be large or run the other way.
SMILES,Pf growth 96h,SARS PLP yeast,Pf growth 48h,NS1 inh
CC(C)(CNC(=O)c1cc(Cl)c(O)c(Cl)c1)N1CCCCC1,-,-,-,-
Cc1c(C(=O)O)oc2ccc(S(=O)(=O)NCc3ccc(F)cc3)cc12,-,-,-,-
O=C(NNC1=NS(=O)(=O)c2ccccc21)c1ccccc1Cl,-,-,-,-
CC(=O)Nc1ccc(S(=O)(=O)N2c3ccccc3NC(=O)CC2C)c(Cl)c1 (stereo not drawn),-,-,2.08µM,-
COc1ccc2[nH]c(S(=O)Cc3ncc(C)c(OC)c3C)nc2c1 (stereo not drawn),5.9µM,-,.,-
CC1CCCCC1NC(=O)CCCCn1c(=O)[nH]c2ccsc2c1=O (stereo not drawn),-,-,-,-
COCCn1nnnc1CN1CCC(NC(=O)c2ccc(Br)cc2)CC1,-,-,?,-
FC(F)Oc1ccccc1/C=N/n1cnc2ccccc21,-,-,-,.
CC(C)n1cnnc1SCC(=O)Nc1cccnc1Cl,.,-,.,.
NS(=O)(=O)c1cc(C(=O)O)c(O)c2ccccc12,.,.,.,-
O=C(C1=C[C@H](C2CCCCC2)C[C@H](OCc2ccc(CO)cc2)O1)N1CCN(Cc2ccc3c(c2)OCO3)CC1,10µM,-,?,-
O=C(CSc1nnc(-c2ccncc2)n1-c1ccccc1)NC1CC1,-,-,-,-
Cc1ccc(C)c(Sc2ccc(NC(=O)CCN3C(=O)NC4(CCCC4)C3=O)cc2)c1,-,-,-,.
COc1cc(NC(=O)Cc2ccccc2)ccc1NC(=O)c1ccccc1,10µM,-,-,-
O=C(c1ccc([N+](=O)[O-])o1)N1CCN(c2nc3c(F)cc(F)cc3s2)CC1,0.329µM,-,1.04µM,.
COc1ccc(/C=N/N(C)C2=NS(=O)(=O)c3ccccc32)cc1,11.7µM,-,.,-
CCOc1ccccc1NC(=S)N(CCCN1CCOCC1)Cc1cn(C)c2ccccc12,?,-,12µM,-
COCCCn1c(=S)[nH]c2c(sc3ccccc32)c1=O,10µM,-,-,.
O=C(CCC(=O)Nc1cc(C(F)(F)F)ccc1Cl)N/N=C\c1cc([N+](=O)[O-])ccc1O,-,-,13.1µM,-
Cc1c(N=C2C=CC(=O)c3ccccc32)c(=O)n(-c2ccccc2)n1C,14.7µM,-,?,.
COc1ccc([N+](=O)[O-])c(S(=O)(=O)c2ccccc2)n1,?,-,-,-
COCCOc1ccc(C(F)(F)F)cc1NC(=O)COC(=O)C12CC3CC(CC(O)(C3)C1)C2,?,-,2.3µM,-
Cc1cc(NS(=O)(=O)c2ccc(N)cc2)nc(C)n1,-,.,-,.
Cc1cc(C)cc(N(CC(=O)NCc2ccc3c(c2)OCO3)C(=O)CCC(=O)Nc2ccccn2)c1,?,-,1.31µM,-
CCC(C)c1ccc2oc(-c3ccc(NC(=O)c4ncn[nH]4)cc3)nc2c1 (stereo not drawn),.,-,?,-
SMILES,Pf growth 96h,SARS PLP yeast,Pf growth 48h,NS1 inh
CCOc1ccc(N(C)S(=O)(=O)c2cc(-c3cc(C)no3)ccc2C)cc1,-,-,?,-
CC1CCCCN1C(=O)Cn1cc(C=O)c2ccccc21 (stereo not drawn),13µM,-,-,-
O=C(c1cccc(S(=O)(=O)N2CCCCC2)c1)N1CCc2ccccc21,1.17µM,-,-,-
COc1ccc(N2CCN(C(=O)c3nc4nc(C)cc(C)n4n3)CC2)cc1,-,-,?,.
CC(C)(CNC(=O)c1ccc(S(=O)(=O)Nc2cccc(C(F)(F)F)c2)cc1)N1CCOCC1,-,-,?,.
O=[N+]([O-])c1ccc(O)c(/C=N/Nc2ccc(Cl)nn2)c1,0.37µM,-,0.415µM,-
CC(=O)c1c(C)n(-c2ccccc2Br)c2ccc(O)cc12,-,-,-,-
COc1cccc(N/C(=N/C(=S)Nc2ccc(C)cc2C)Nc2nc(C)cc(C)n2)c1,3.3µM,-,4.1µM,-
CC1CC(=O)Nc2ccccc2N1S(=O)(=O)c1ccc(F)cc1F (stereo not drawn),?,-,2.33µM,-
COc1ccc(CNC(NC(=O)c2ccccc2)(C(F)(F)F)C(F)(F)F)cc1,?,-,11.7µM,-
Cc1cc(C)c(C)c(S(=O)(=O)N2CCC(C(=O)NCCCN3CCCC3=O)CC2)c1C,?,-,?,.
COC(=O)Nc1ccc(S(=O)(=O)Nc2cnc3ccccc3n2)cc1,-,-,-,-
O=C(Nc1ccc(Cl)cc1C(=O)NCC1CCCO1)c1ccc(Cl)cc1Cl (stereo not drawn),-,-,8.3µM,-
Cc1ccccc1NC(=O)CSc1n[nH]c(-c2ccccn2)n1,-,-,?,-
Fc1cc(F)c2nc(N3CCCCC3)sc2c1,8.28µM,-,-,-
O=C(CCCN1C(=O)/C(=C/c2cccc(Br)c2)SC1=S)NCCCN1CCOCC1,3.3µM,-,?,-
